PubChem BioAssay (NCI)
This is part of a sample that, as a whole, favours compounds with a hit. Of some 83,000 tested, about 20% had one in any assay.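 The endpoint reported here, percent growth, reads 100 for growth as untreated, 0 for no net growth and -100 for all cells dead.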 Unmarked numbers belong to inactive results. Activity calls are given as the source filed them. Rule for the calls: active = growth percent below 10; inactive = the rest.

How the values were obtained:
Assay in all cases: NCI-60 one-dose screen, 48 h (100 = growth as untreated, 0 = no growth, -100 = all killed)
Conditions in all cases: 10 µM unless noted
RPMI-8226 leukemia = test system: RPMI-8226 leukemia
OVCAR-8 ovarian = test system: OVCAR-8 ovarian
OVCAR-5 ovarian = test system: OVCAR-5 ovarian
OVCAR-4 ovarian = test system: OVCAR-4 ovarian
SK-OV-3 ovarian = test system: SK-OV-3 ovarian
IGROV1 ovarian = test system: IGROV1 ovarian
OVCAR-3 ovarian = test system: OVCAR-3 ovarian
HS 578T breast = test system: HS 578T breast
NCI/ADR-RES ovarian = test system: NCI/ADR-RES ovarian
T-47D breast = test system: T-47D breast
MDA-MB-435 melanoma = test system: MDA-MB-435 melanoma
SW-620 colon = test system: SW-620 colon
MCF7 breast = test system: MCF7 breast
HCC-2998 colon = test system: HCC-2998 colon
KM12 colon = test system: KM12 colon
BT-549 breast = test system: BT-549 breast
HCT-116 colon = test system: HCT-116 colon
SR leukemia = test system: SR leukemia

Compound | growth (RPMI-8226 leukemia) | growth (OVCAR-8 ovarian) | growth (OVCAR-5 ovarian) | growth (OVCAR-4 ovarian) | growth (SK-OV-3 ovarian) | growth (IGROV1 ovarian) | growth (OVCAR-3 ovarian) | growth (HS 578T breast) | growth (NCI/ADR-RES ovarian) | growth (T-47D breast) | growth (MDA-MB-435 melanoma) | growth (SW-620 colon) | growth (MCF7 breast) | growth (HCC-2998 colon) | growth (KM12 colon) | growth (BT-549 breast) | growth (HCT-116 colon) | growth (SR leukemia) [%]
Cc1nc2ccccc2c(/C=C/c2ccc(Cl)cc2)c1C(=O)/C=C/c1ccc(Cl)cc1 | -17.4% (active) | 5.4% (active) | -45.6% (active) | 0.984% (active) | 28.4% | -51.8% (active) | -70.6% (active) | -4.76% (active) | -15.4% (active) | -15.3% (active) | -51.4% (active) | -37.4% (active) | 3.86% (active) | -74.7% (active) | -38.4% (active) | – | – | –
C#C[C@]1(O)CC[C@H]2[C@@H]3CC=C4c5sc(N=C(N)N)nc5CC[C@]4(C)[C@H]3CC[C@@]21C | -29% (active) | 10.1% | 28% | 29% | -57.2% (active) | 14.4% | -44.2% (active) | -39.2% (active) | 29.8% | 1.23% (active) | -55.9% (active) | -47.1% (active) | 0.374% (active) | -15.9% (active) | -28.6% (active) | – | – | –
Clc1ccc(/C=N\N=c2\scc(-c3ccc(Cl)cc3)n2/N=C/c2ccc(Cl)cc2)cc1 | 106% | 99.5% | 105% | 114% | 102% | 103% | 114% | 96.5% | 109% | 96.1% | 103% | 99.9% | 93.6% | 104% | 105% | 107% | 90% | –
CN(C)c1ccc(C#Cc2c(F)cccc2Cl)cc1 | 91.3% | 93.2% | 99.2% | 72% | 79% | 47.2% | 90.6% | 94.5% | 85.3% | 41.8% | 99.8% | 96% | 39.5% | 76.2% | – | – | 84.8% | –
CN(C)c1ccc(/C=N/NC(=O)COc2cc(=O)n(C)c3ccccc23)cc1 | 107% | 103% | 94.2% | 113% | 112% | 87% | 112% | 120% | 108% | 97.6% | 101% | 104% | 89.4% | 116% | – | 108% | 101% | –
CN(C)c1ccc2cc(-c3ccccc3F)c(N)nc2c1 | 25.2% | 22.6% | 68.7% | 32.8% | 28.9% | 40.9% | 3.93% (active) | 28.9% | 1.98% (active) | 27.1% | -9.25% (active) | 30% | 27% | 54.3% | 26% | 25.5% | 22.4% | –
C=C(CNCCc1ccc(O)cc1)[C@@H]1CC[C@]2(COC3CCCCO3)CC[C@]3(C)[C@H](CC[C@@H]4[C@@]5(C)CCC(N)C(C)(C)[C@@H]5CC[C@]43C)[C@@H]12 (stereo partly specified) | -64.9% (active) | -61.6% (active) | -90.6% (active) | -77.5% (active) | -95.1% (active) | -82.1% (active) | -87% (active) | -49.5% (active) | -67.1% (active) | – | -95% (active) | -77.4% (active) | -79.8% (active) | -84.7% (active) | – | -70% (active) | -91.3% (active) | –
CCCCOC(=O)c1ccc(NC(=O)C(C)N2CCOCC2)cc1 (stereo unspecified) | 88.1% | 95.6% | 112% | 124% | 109% | 103% | 102% | 99% | 101% | 107% | 113% | 101% | 106% | 102% | 109% | 86.6% | 77.6% | –
COc1ccc(-c2nc3sccn3c2/C=C/C(=O)c2c[nH]c3ccccc23)cc1 | 154% | 63.9% | 63.5% | 42.6% | 79.6% | 79.2% | 68.1% | 74.9% | 59.1% | 56.1% | 88.9% | 100% | 69.8% | 67.4% | 76.8% | 59.1% | 69.5% | –
COc1ccc(CN2C(=O)/C(=C\c3cc(OC)c(OC)c(OC)c3)c3ccccc32)cc1 | -31.1% (active) | -7.07% (active) | 31% | 23.3% | 34% | -22.7% (active) | -63.2% (active) | 47.7% | 2.38% (active) | -2.48% (active) | -10.9% (active) | -40.3% (active) | 7.23% (active) | 16.9% | -23.7% (active) | – | -93.8% (active) | –
CCN(CC)CCNc1ccc(C)c2sc3cc(C)ccc3c(=O)c12 | 10.4% | 57% | 79.5% | 85.3% | 74.8% | 52.4% | 76.6% | 73% | 59.2% | 66.5% | 37.3% | 43.6% | 43.7% | 66.4% | 60.1% | 68.3% | 23.1% | –
Cc1nc(-c2ccccc2)cc2c(O)c(C(=O)N/N=C/c3ccc(N(C)C)cc3)[nH]c(=O)c12 | -11.6% (active) | 67.3% | 85.4% | 26.6% | 105% | 49.8% | 71% | 73.2% | 66.9% | 76.5% | 86.8% | 75% | 64.1% | 95.2% | – | 103% | 57.6% | –
CCCCNC(=O)NS(=O)(=O)c1ccc(N2N=C(c3ccc(C)cc3C)CC2c2ccc(N(C)C)cc2)cc1 (stereo unspecified) | 34.2% | 57.7% | 84.6% | 64% | 97.7% | 89.9% | 51.2% | 88.1% | 46.8% | 70.4% | 9.98% (active) | 61.8% | 37.4% | 46.1% | 49.2% | 45.6% | 39.3% | –
CC(C)CCC[C@@H](C)[C@H]1CCC2C3=CCC4C(=O)C=CC(=O)C4C3CC[C@@]21C (stereo partly specified) | 8.72% (active) | 0.168% (active) | 7.74% (active) | -9.33% (active) | 10.5% | -63.2% (active) | 2.72% (active) | 8.12% (active) | 7.87% (active) | -18.9% (active) | 5.05% (active) | -10.1% (active) | 8.65% (active) | 12.4% | 7.56% (active) | -1.63% (active) | -75.5% (active) | –
COc1ccc(-c2cc(-c3cc(OC)ccc3OC)[nH]c(=O)c2C#N)cc1 | 88.6% | 56.6% | 116% | 68.9% | 71.6% | 53.3% | 21.3% | 43.5% | 34.2% | 63.8% | 1.49% (active) | 26.7% | 59.5% | 75.9% | 51.4% | 48.7% | 29.9% | –
Nc1c(C(=O)Nc2ccccc2)sc2nc3c(cc12)CCCCCC3 | – | 16.4% | 15.3% | – | -4.37% (active) | 15.3% | -34.8% (active) | – | 1.41% (active) | 38.2% | -17% (active) | 27.5% | 12.1% | 13.4% | 15.8% | – | – | 12.6
CCCCCCCCc1cc[n+](CC(=O)c2ccc(Br)cc2)cc1 | -9.98% (active) | -65.8% (active) | 51.9% | 18.8% | 22% | 1.68% (active) | -44.1% (active) | -29.2% (active) | 93.3% | -16.6% (active) | -15.1% (active) | -33.7% (active) | -74% (active) | -67.4% (active) | -56.8% (active) | 77.8% | -43.1% (active) | –
NC(=O)c1c(NC(=O)c2ccc(C(F)(F)F)cc2Cl)sc2c1CCC(=O)C2 | -22.7% (active) | 10.2% | -41.9% (active) | -74.7% (active) | -6.73% (active) | -39.2% (active) | -57.4% (active) | -7.87% (active) | -13.9% (active) | -21.2% (active) | -42% (active) | -49.7% (active) | 5.41% (active) | -6.6% (active) | -56.7% (active) | -33.2% (active) | -56.9% (active) | –
